Screening results as filed in PubChem.
This excerpt belongs to a sample that is enriched for hits.
CXXC DNA block: inhibitors of human MLL CXXC domain-DNA interaction; 290,000 tested, 0.037% active; MLL-CXXC / FITC-HOXA9 DNA fluorescence polarization; Q03164; Potency, µM (highest dose often 115 µM), inactives show at the top dose activity change, negative = inhibition, most hits filed as inhibitors; active = well fitted inhibition curve with a large enough effect in the polarisation, with a control signal flat, not every such curve was filed as active; inconclusive = small, poorly fitted or top-dose-only effect, or effect the other way, or a change in a side signal; inactive = no such curve, though single readings can be large or run the other way; the % refers to the polarisation; note: potency is the fitted concentration of half-maximal effect
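Purified MLL-CXXC (added from a 7 uM solution) was preincubated 5 min at ambient with pinned compounds in 50 mM Tris-HCl pH 7.5, 50 mM NaCl, 1 mM DTT, 0.05% BSA. Fluorescein-labeled HOX-A9 DNA (50 nM solution) followed, 30 min, then polarization read.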
MBNL1-CUG inh: MBNL1-poly(CUG) RNA binding inhibition; Q9NR56; TR-FRET MBNL1-His/biotin-(CUG)12 binding, 665/545 ratio; Potency, µM (titrated, usually from 57.5 µM), for inactives: top-dose activity change, negative = inhibition, most hits filed as inhibitors; 280,000 tested, 0.036% active; AID 2675; active = well fitted inhibition curve with a large enough effect in the signal ratio, with a control signal flat, not every such curve was filed as active; inconclusive = small, poorly fitted or top-dose-only effect, or effect the other way, or a change in a side signal; inactive = no such curve, though single readings can be large or run the other way; the % refers to the signal ratio; note: potency is the fitted concentration of half-maximal effect; % is set by controls: 0 for no effect and ±100 for the full control effect
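Compound titration spanned 92 nM–58 uM against the MBNL1-His/biotin-(CUG)12 complex. After 60 min at room temperature with 5 nM streptavidin-XL665 and 0.055 ng/ul terbium anti-His, ratiometric 665/545 nm emission (Ex 340 nm) normalized to controls.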
Menin MLL FP FL: displaces fluorescein MLL peptide from human menin. Fluorescence polarization, fluorescein-MLL peptide displacement from menin. FP activity change, % at 61.4 µM. 290,000 tested, under 10 active; active = well fitted curve in the direction sought with a large enough effect in the polarisation, not every such curve was filed as active; inconclusive = small, poorly fitted or top-dose-only effect, or effect the other way, or a change in a side signal; inactive = no such curve, though single readings can be large or run the other way; the % refers to the polarisation; note: % of control where 0% means no effect
CBFb-RUNX1 inh: CBF-beta/RUNX1 interaction disruption | Potency, µM (doses to about 59.8 µM), without a hit: at the top dose activity, negative = inhibition, usual class: inhibitors | AID 1477 | Q01196+Q13951 | 230,000 tested, under 10 active | AlphaScreen CBFb-His/RUNX1-biotin binding, biochemical; note: % of control where 0% means no effect
Target sequence (Q01196 whole entry, looked up): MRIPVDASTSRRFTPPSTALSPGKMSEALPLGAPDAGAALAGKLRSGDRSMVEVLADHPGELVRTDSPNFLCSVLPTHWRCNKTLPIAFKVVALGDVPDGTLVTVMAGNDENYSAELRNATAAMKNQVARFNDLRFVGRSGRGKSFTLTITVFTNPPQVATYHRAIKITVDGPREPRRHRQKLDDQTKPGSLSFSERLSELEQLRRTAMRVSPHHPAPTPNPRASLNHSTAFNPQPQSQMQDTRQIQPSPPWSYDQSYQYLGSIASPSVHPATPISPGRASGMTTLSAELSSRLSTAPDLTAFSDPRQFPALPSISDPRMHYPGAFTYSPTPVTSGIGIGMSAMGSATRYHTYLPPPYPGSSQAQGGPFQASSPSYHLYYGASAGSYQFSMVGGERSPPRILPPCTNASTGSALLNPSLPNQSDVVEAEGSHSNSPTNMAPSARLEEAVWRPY
Target sequence (Q13951 whole entry, looked up): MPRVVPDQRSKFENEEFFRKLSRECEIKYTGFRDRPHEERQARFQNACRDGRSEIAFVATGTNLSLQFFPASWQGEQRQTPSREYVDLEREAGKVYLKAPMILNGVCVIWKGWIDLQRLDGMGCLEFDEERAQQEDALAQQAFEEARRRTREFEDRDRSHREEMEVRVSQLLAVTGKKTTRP
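CBFb-His/RUNX1-biotin, 30 nM each, preincubated 20 min RT; compound 15 min RT; Ni + streptavidin beads 50 ng each, 90 min RT; AlphaScreen read.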
Menin MLL FP TR: menin-MLL binding inhibition, Texas Red mutant peptide. O00255. Menin + Texas Red MLL mutant peptide, fluorescence polarization. Potency, µM (highest dose often 61.6 µM), without a hit: at the highest dose FP activity change, negative = inhibition, most hits filed as inhibitors. 270,000 tested, 0.23% active; active = well fitted inhibition curve with a large enough effect in the polarisation, with a control signal flat, not every such curve was filed as active; inconclusive = small, poorly fitted or top-dose-only effect, or effect the other way, or a change in a side signal; inactive = no such curve, though single readings can be large or run the other way; the % refers to the polarisation; note: potency is the fitted concentration of half-maximal effect; % of control where 0% means no effect
MLL CXXC FP-Fl: inhibitors of human MLL CXXC domain-DNA interaction; shares compounds with CXXC DNA block; 200 tested, 70% active; MLL CXXC-DNA binding, fluorescein FP; Potency, µM (series often up to 345 µM), for inactives: at the highest dose activity change, negative = inhibition, actives largely listed as inhibitors; AID 624160; note: potency is the fitted concentration of half-maximal effect; nearly all actives have a fitted effect of over 80% in size
MLL CXXC FP-TR: MLL CXXC-DNA interaction inhibition, Texas Red FP | shares compounds with CXXC DNA block | MLL CXXC-DNA binding, Texas Red fluorescence polarization | Potency, µM (highest dose often 345 µM), for the others: at the top dose activity change, negative = inhibition, hits mostly inhibitors | 200 tested, 40% active | AID 624161; note: potency is the fitted concentration of half-maximal effect; % is set by controls: 0 for no effect and ±100 for the full control effect; nearly all actives have a fitted effect of over 75% in size
MLL CXXC HTRF: MLL CXXC-DNA interaction inhibition, HTRF readout. MLL CXXC-DNA binding, HTRF, biochemical. 210 tested, 30% active. Potency, µM (top dose mostly 172 µM), for inactives: at the top dose activity change, negative = inhibition, hits mostly inhibitors. shares compounds with CXXC DNA block; note: % is set by controls: 0 for no effect and ±100 for the full control effect; nearly all actives have a fitted effect of over 80% in size
An asterisk follows results filed as active; ? = inconclusive; nt = no result shown; ! = not confirmed by another sample. Unless noted, calls come from the whole dose curve; as a rule, active = well fitted curve in the direction sought with a large enough effect; inconclusive = small, poorly fitted or top-dose-only effect, or another doubt; inactive = no such curve, though single readings can be large; an effect the other way counts as inactive or inconclusive.

SMILES	CXXC DNA block	MBNL1-CUG inh	Menin MLL FP FL	CBFb-RUNX1 inh	Menin MLL FP TR	MLL CXXC FP-Fl	MLL CXXC FP-TR	MLL CXXC HTRF
CC(C)c1nnc(NC(=O)c2cc3cc(Br)ccc3oc2=O)s1	?	?	3.7	8.6%	nt	7.5%	-6.0%	34.2%
CCC(C)c1ccc(NC(=O)Nc2cccnc2)cc1 (centres undefined)	?	-2.0%	-6.3	nt	?	-6.8%	?	0.7%
COc1cc(/C=C(\C#N)C(=O)Nc2ccc(C(=O)O)cc2)ccc1OC(=O)c1cccc(F)c1	?	3.1%	?	nt	28.5%	2.9%	36.7%	-48.5%
Cc1ccccc1Nc1nnc(SCc2nc3ccccc3c(=O)[nH]2)s1	-10.6%	-1.8%	-1.6	-1.3%	-8.6%	nt	nt	nt
O=C(Nc1cccc(Cl)c1N1CCCC1)c1ccco1	2.4%	-2.6%	3.7	nt	-23.3%	nt	nt	nt
COc1cc(/C=C2/C(=O)NN(c3ccc(C)c(Cl)c3)C2=O)cc([N+](=O)[O-])c1O	?	?	1.1	nt	?	79.7µM*	113µM*	33.3%
O=C(O)c1cccc(-n2cccc2C=C2C(=O)c3ccccc3C2=O)c1	?	?	7.9	-18.2%	?	179µM*	?	25.2%
COCCCNc1c2c3c(cccc3[nH]c1=O)C(=O)c1ccccc1-2	?	?	?	?	31.6µM*	0.565µM*	63.3µM*	24.8%
Cc1ccc(-c2c(NC(=O)C(C)C)n(C)c3ccccc3c2=O)cc1	-1.8%	5.4%	-1.2	nt	-12.4%	nt	nt	nt
CO[C@H](C(=O)[C@@H](O)[C@@H](C)O)C1Cc2cc3cc(O[C@H]4C[C@@H](O[C@H]5C[C@@H](O)[C@H](O)[C@@H](C)O5)[C@@H](O)[C@@H](C)O4)c(C)c(O)c3c(O)c2C(=O)[C@H]1O[C@H]1C[C@@H](O[C@H]2C[C@@H](O[C@H]3C[C@](C)(O)[C@H](O)[C@@H](C)O3)[C@H](O)[C@@H](C)O2)[C@H](O)[C@@H](C)O1 (some centres undefined)	39.8µM*	nt	?	nt	-8.4%	25.9%	17.4%	83.0%
COc1ccc(C(c2c(C)n(C)n(-c3ccccc3)c2=O)c2c(C)n(C)n(-c3ccccc3)c2=O)cc1OC	1.8%	9.4%	-0.5	nt	9.6%	nt	nt	nt
CC(=O)N1CCCN(C(=O)c2ccc3nc(Cc4ccccc4F)oc3c2)CC1	-6.3%	0.1%	nt	nt	nt	nt	nt	nt
CC(C)C1OC2(C)OC(=N)C1(C#N)C(C#N)(C#N)C2c1ccccc1 (centres undefined)	17.8µM*	13.7%	?	-0.2%	2.9%	89.5µM*	44.8µM*	14.8%
COC(=O)c1c(C)[nH]c(C)c1-c1cccc([N+](=O)[O-])c1	-0.3%	23.8%	2.4	-20.6%	41.6%	nt	nt	nt
CCOC(=O)/C(C#N)=C1\SS/C(=C(/C#N)C(=O)OCC)S1	17.8µM*	64.2%	?	-1.6%	?	25.2µM*	63.3µM*	4.85µM*
Cc1[nH]n(-c2ccccc2)c(=O)c1N=Nc1cccc(C(=O)O)c1	?	6.8%	3.9	nt	?	14.2µM*	?	34.0%
CCC(C)c1ccc(NC(=O)NCc2cccnc2)cc1 (centres undefined)	?	-12.2%	6.0	nt	16.1%	nt	nt	nt
O=C(NCc1cccs1)Nc1cc(Cl)ccc1Cl	-2.6%	-9.1%	-2.1	-0.5%	3.7%	nt	nt	nt
COC(=O)c1c(C)[nH]c(C)c1-c1ccc(C)cc1	?	-8.7%	5.2	-8.3%	-0.8%	17.9µM*	?	-7.5%
O=C(NC(=S)NNS(=O)(=O)c1ccccc1)c1ccccc1[N+](=O)[O-]	22.9%	nt	0.8	4.8%	0.1%	nt	nt	nt
Cc1ccc(C(=O)Nc2ccc(S(=O)(=O)O)c3cc(S(=O)(=O)O)cc(S(=O)(=O)O)c23)cc1NC(=O)c1cccc(NC(=O)Nc2cccc(C(=O)Nc3cc(C(=O)Nc4ccc(S(=O)(=O)O)c5cc(S(=O)(=O)O)cc(S(=O)(=O)O)c45)ccc3C)c2)c1	7.94µM*	nt	10.9	?	57.1%	20µM*	22.5µM*!	4.85µM*
CN(CC(CC(=O)Nc1nncs1)c1ccccc1)S(=O)(=O)c1ccccc1 (centres undefined)	-2.5%	11.6%	1.8	0.1%	-3.8%	nt	nt	nt
C=C(C)c1cccc(C(C)(C)NC(=O)Nc2ccc(OC)cc2)c1	2.0%	0.4%	2.2	-1.2%	-3.8%	nt	nt	nt
COC(C(=O)C(O)C(C)O)C1Cc2cc3cc(OC4CC(OC5CC(O)C(O)C(C)O5)C(O)C(C)O4)c(C)c(O)c3c(O)c2C(=O)C1OC1CC(OC2CC(OC3CC(C)(O)C(O)C(C)O3)C(O)C(C)O2)C(O)C(C)O1 (centres undefined)	?	nt	?	nt	-6.3%	nt	nt	72.1%
CCN(CC)c1ccc2cc(-c3nc(-c4ccc(OC)cc4)cs3)c(=O)oc2c1	?	7.0%	?	?	21.0%	0.448µM*	?	-5.4%
SMILES	CXXC DNA block	MBNL1-CUG inh	Menin MLL FP FL	CBFb-RUNX1 inh	Menin MLL FP TR	MLL CXXC FP-Fl	MLL CXXC FP-TR	MLL CXXC HTRF
Cc1cc(N2CCN(C)CC2)nc2ccc(NC(=O)c3ccc4c(c3)OCO4)cc12	10.4%	-3.6%	3.4	-0.8%	18.0%	nt	nt	nt
O=C(O)c1ccc(S(=O)(=O)/N=C2\C=C(Nc3ccccc3F)C(=O)c3ccccc32)cc1	?	?	-19.8	nt	?	113µM*	142µM*	-44.4%
COc1c(Br)cc(C(N)=O)cc1OCc1ccccc1	7.9%	6.7%	nt	2.0%	-14.0%	nt	nt	nt
N#CC(C#N)=C1C=C2C=C(N3CCCCCC3)CCC2CC1 (centres undefined)	?	?	?	12.1%	?	0.448µM*	71.1µM*	217.1%
Nc1nc(-c2nc3ccccc3[nH]2)cs1	22.7%	11.5%	2.9	-14.4%	-4.8%	nt	nt	nt
CC(C)C(=O)Nc1c(-c2ccc(Cl)cc2)c(=O)c2ccccc2n1C	?	1.9%	1.7	nt	22.6%	?	-3.5%	0.1%
COC(CNC(=O)c1ccc2c(c1)nc(C)n2-c1ccc(F)c(F)c1)OC	-2.8%	3.0%	4.7	-7.7%	2.7%	nt	nt	nt
CCN1C(=O)N/C(=C/c2cc(C)n(Cc3ccccc3)c2C)C1=O	2.8%	32.3%	8.8	-22.3%	2.0%	nt	nt	nt
